Data on six compounds can be found in ChEMBL document CHEMBL1961873, “Compounds: GSK PKIS; Assays: Nanosyn kinase panel” (2012).

As a reminder, the inhibition is the drop in the measured response relative to a control, in per cent.

Assay [1] deals with Death-associated protein kinase 1 (Homo sapiens) (UniProt P53355). As to conditions: at 1 µM.
The target in assay [2] is T1, Serine/threonine-protein kinase DCLK2 (Homo sapiens) (UniProt Q8N568).
T1 sequence (whole entry): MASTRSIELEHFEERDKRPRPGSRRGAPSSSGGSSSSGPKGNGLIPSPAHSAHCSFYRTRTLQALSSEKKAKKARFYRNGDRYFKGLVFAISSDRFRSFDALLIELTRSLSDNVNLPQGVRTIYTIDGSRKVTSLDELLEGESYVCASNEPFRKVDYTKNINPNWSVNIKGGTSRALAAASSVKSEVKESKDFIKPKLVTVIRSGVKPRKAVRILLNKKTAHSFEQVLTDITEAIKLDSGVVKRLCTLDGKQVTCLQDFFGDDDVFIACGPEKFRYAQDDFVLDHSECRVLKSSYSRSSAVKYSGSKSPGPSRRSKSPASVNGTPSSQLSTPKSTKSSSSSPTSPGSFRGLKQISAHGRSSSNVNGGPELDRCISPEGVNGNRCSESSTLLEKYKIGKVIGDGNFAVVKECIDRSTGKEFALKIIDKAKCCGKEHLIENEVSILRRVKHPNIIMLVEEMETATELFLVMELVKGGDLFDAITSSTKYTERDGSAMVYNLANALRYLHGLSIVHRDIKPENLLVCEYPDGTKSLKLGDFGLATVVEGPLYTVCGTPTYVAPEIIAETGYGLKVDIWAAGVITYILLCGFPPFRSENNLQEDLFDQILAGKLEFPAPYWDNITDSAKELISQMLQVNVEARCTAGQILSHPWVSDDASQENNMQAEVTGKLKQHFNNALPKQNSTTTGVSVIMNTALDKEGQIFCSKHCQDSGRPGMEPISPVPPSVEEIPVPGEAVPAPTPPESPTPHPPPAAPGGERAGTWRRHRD
The conditions noted are these: at 0.1 µM.

Assay [3] has as its target T1, Serine/threonine-protein kinase DCLK2 (Homo sapiens). As to conditions: at 1 µM.
Assay [4] has as its target MAP kinase-activated protein kinase 2 (Homo sapiens) (UniProt P49137). As to conditions: at 0.1 µM.
Assay [5] shares this target. The conditions noted are these: at 1 µM.
Assay [6] deals with MAP kinase-activated protein kinase 3 (Homo sapiens) (UniProt Q16644). As to conditions: at 0.1 µM.
Assay [7] has the same target. As to conditions: at 1 µM.
For assay [8], the target named is Serine/threonine-protein kinase MARK1 (Homo sapiens) (UniProt Q9P0L2). As to conditions: at 0.1 µM.
Assay [9] has the same target. The conditions noted are these: at 1 µM.
The target of assay [10] is MAP/microtubule affinity-regulating kinase 3 (Homo sapiens) (UniProt P27448). The conditions noted are these: at 0.1 µM.
Assay [11] shares this target. As to conditions: at 1 µM.
The target of assay [12] is T2, MAP/microtubule affinity-regulating kinase 4 (Homo sapiens) (UniProt Q96L34).
T2 sequence (whole entry): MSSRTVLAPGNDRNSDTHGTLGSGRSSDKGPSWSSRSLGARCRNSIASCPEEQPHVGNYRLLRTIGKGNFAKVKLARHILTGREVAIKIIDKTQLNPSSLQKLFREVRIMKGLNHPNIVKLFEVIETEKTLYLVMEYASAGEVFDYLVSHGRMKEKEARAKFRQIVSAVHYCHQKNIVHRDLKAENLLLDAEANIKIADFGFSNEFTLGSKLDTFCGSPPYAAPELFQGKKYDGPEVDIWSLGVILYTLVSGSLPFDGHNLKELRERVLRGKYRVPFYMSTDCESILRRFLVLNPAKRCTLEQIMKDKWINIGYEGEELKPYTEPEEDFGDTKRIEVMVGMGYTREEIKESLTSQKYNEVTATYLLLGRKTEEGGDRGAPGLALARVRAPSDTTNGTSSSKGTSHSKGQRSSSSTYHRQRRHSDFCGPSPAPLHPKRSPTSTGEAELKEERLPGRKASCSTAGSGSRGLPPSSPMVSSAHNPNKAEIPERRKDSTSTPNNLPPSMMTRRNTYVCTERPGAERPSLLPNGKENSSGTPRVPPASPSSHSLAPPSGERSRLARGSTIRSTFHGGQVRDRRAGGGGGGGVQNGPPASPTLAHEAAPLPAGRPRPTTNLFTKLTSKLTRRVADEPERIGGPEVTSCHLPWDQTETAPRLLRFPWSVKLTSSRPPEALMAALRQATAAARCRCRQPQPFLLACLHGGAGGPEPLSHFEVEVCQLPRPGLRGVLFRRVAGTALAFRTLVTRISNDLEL
As to conditions: at 0.1 µM.

Assay [13] concerns the target T2, MAP/microtubule affinity-regulating kinase 4 (Homo sapiens). As to conditions: at 1 µM.
Assay [14] deals with Maternal embryonic leucine zipper kinase (Homo sapiens) (UniProt Q14680). The conditions noted are these: at 0.1 µM.
Assay [15] has the same target. The conditions noted are these: at 1 µM.
For assay [16], the target named is MAP kinase-interacting serine/threonine-protein kinase 1 (Homo sapiens) (UniProt Q9BUB5). As to conditions: at 0.1 µM.
For assay [17] the target is unchanged. The conditions noted are these: at 1 µM.
The target of assay [18] is MAP kinase-interacting serine/threonine-protein kinase 2 (Homo sapiens) (UniProt Q9HBH9). As to conditions: at 0.1 µM.
For assay [19] the target is unchanged. The conditions noted are these: at 1 µM.
Assay [20] concerns the target Serine/threonine-protein kinase MARK2 (Homo sapiens) (UniProt Q7KZI7). As to conditions: at 0.1 µM.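 Note: mean percent inhibition of PAR-1Balpha kinase activity, reported from the GSK PKIS screen.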

Maternal embryonic leucine zipper kinase (Homo sapiens), sequence (Q14680 whole entry, looked up): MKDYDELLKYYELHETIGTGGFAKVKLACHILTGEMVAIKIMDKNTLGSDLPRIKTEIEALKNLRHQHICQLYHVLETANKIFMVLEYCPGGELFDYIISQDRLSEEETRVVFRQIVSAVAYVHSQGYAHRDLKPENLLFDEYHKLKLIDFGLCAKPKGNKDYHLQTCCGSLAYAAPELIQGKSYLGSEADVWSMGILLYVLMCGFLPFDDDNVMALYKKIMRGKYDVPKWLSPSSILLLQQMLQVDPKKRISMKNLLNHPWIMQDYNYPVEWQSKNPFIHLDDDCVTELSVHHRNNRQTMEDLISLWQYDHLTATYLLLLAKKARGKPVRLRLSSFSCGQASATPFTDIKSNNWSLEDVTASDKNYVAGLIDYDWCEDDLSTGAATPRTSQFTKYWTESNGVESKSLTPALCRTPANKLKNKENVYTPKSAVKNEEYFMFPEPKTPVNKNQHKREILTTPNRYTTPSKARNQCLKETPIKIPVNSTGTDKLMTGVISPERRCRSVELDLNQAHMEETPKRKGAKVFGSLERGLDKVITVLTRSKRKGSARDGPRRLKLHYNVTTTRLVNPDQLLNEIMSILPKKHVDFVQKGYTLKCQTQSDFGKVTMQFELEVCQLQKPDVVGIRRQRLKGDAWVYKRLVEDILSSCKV
MAP kinase-activated protein kinase 3 (Homo sapiens), sequence (Q16644 whole entry, looked up): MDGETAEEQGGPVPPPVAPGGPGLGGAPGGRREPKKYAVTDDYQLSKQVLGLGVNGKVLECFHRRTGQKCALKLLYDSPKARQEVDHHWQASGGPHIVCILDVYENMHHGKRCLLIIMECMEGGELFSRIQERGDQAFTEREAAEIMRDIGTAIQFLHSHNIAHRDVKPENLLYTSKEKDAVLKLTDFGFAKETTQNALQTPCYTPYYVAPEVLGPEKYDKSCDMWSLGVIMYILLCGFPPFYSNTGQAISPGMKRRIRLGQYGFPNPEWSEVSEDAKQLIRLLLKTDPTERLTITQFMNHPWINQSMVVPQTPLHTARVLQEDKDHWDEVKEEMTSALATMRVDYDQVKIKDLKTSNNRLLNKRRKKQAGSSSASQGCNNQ
MAP kinase-interacting serine/threonine-protein kinase 2 (Homo sapiens), sequence (Q9HBH9 whole entry, looked up): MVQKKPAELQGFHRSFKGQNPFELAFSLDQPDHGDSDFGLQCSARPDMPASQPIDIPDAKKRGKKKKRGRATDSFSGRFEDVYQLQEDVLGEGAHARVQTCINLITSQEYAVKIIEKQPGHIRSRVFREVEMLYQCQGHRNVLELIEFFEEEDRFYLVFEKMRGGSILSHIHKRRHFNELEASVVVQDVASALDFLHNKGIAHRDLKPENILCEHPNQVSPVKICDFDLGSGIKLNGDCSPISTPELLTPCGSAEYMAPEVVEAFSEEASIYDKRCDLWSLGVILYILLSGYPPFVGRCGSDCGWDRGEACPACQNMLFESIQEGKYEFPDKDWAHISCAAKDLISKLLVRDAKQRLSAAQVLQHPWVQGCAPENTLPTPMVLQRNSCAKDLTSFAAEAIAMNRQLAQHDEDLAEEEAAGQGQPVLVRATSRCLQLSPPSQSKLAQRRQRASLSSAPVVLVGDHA
Serine/threonine-protein kinase MARK2 (Homo sapiens), sequence (Q7KZI7 whole entry): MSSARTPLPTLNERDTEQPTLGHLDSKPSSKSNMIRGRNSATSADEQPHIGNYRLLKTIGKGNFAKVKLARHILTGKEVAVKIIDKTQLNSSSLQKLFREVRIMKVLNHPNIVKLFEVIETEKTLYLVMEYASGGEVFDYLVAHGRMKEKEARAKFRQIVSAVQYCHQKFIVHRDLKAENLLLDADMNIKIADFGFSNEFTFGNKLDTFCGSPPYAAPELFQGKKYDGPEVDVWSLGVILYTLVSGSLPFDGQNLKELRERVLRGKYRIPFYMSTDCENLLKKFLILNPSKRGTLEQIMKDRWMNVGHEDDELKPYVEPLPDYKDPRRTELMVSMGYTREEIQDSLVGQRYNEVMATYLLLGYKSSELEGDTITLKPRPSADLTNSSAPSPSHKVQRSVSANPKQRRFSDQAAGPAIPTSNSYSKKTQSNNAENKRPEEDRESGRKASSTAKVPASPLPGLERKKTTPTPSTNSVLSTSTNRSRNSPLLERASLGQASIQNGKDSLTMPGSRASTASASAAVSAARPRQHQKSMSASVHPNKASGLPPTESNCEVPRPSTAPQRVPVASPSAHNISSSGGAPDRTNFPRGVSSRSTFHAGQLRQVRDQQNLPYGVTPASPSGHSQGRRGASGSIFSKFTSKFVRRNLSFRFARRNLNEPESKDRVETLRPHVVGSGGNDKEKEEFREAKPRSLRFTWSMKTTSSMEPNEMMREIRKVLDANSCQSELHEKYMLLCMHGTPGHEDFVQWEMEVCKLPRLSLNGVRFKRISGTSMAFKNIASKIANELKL
MAP kinase-activated protein kinase 2 (Homo sapiens), sequence (P49137 whole entry, looked up): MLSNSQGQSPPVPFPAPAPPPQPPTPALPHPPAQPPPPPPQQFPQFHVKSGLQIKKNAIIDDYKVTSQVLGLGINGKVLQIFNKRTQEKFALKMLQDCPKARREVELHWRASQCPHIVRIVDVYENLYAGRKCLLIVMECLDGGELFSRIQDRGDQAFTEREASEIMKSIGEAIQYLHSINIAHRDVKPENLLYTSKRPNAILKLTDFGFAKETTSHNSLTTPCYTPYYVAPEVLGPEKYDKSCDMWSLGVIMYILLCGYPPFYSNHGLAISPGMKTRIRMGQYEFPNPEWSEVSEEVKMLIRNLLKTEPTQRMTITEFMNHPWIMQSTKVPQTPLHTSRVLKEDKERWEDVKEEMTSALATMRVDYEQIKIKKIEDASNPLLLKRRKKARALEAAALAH
MAP kinase-interacting serine/threonine-protein kinase 1 (Homo sapiens), sequence (Q9BUB5 whole entry, looked up): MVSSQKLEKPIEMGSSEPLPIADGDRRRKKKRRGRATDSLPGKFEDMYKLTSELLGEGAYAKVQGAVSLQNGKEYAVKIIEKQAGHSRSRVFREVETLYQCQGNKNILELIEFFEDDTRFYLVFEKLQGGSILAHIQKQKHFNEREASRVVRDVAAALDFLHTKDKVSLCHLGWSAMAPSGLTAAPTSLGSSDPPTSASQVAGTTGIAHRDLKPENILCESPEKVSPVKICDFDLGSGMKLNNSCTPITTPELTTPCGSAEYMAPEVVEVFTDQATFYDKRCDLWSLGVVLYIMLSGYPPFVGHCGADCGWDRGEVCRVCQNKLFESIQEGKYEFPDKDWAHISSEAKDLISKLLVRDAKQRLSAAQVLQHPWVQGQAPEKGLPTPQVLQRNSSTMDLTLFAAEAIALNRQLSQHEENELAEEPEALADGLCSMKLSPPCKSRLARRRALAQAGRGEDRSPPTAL
Death-associated protein kinase 1 (Homo sapiens), sequence (P53355 whole entry, looked up): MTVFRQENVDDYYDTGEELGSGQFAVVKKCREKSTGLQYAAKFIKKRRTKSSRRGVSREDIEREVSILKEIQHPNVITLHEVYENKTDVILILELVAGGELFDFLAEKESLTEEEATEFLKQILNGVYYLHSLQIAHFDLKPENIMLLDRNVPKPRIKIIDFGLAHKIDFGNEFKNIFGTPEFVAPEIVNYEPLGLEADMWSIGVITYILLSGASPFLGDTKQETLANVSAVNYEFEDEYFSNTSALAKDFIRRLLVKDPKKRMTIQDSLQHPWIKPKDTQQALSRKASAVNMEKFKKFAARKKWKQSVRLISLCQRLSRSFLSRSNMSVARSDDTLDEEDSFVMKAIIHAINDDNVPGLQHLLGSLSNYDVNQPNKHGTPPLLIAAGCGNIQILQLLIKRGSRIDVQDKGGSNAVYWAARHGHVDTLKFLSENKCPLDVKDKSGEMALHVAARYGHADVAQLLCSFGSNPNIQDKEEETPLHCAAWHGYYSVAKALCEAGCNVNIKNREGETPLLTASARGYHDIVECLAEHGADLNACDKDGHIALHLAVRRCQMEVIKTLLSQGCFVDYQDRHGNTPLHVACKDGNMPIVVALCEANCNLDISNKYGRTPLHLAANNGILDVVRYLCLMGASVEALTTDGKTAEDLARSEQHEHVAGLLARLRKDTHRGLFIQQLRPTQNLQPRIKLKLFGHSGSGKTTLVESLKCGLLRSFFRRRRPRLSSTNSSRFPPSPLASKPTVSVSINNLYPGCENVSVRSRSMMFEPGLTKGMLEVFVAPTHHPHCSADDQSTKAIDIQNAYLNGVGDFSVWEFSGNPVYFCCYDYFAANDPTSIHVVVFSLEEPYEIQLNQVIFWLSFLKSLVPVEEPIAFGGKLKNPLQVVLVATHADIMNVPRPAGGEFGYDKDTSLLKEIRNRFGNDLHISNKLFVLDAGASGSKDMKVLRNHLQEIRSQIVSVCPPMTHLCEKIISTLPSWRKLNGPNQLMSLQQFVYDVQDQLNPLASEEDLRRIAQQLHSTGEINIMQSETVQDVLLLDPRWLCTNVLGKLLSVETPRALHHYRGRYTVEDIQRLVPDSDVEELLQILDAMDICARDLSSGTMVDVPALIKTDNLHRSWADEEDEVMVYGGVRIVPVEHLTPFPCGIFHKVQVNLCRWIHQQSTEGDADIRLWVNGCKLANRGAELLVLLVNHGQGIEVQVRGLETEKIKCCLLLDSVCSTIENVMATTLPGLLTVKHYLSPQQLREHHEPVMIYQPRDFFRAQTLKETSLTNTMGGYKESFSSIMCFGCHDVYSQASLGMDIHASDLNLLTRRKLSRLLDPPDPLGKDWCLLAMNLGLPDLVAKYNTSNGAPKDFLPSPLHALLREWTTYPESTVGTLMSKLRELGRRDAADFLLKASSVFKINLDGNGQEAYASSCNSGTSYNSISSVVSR

For `c1ccc(-c2n[nH]cc2-c2ccnc(-c3ccc(OCCn4ccnc4)cc3)c2)nc1`, the inhibition in assay [1] was -8.69%; in assay [2], 6.53%; in assay [3], -6.73%; in assay [4], -2.58%; in [5], -2.83%; in [6], -3.24%. Besides, the inhibition in assay [7] is 4.97%; in assay [8], 1.59%; in assay [9], 3.61%; in assay [10], -0.18%; in [11], 6.87%; in [12], 1.49%. Further, the inhibition was found to be 3.83% in assay [13]; 2.12% in [14]; 27.2% in [15]; 0.75% in assay [16]; 5.94% in [17]; 0.5% in [18]. The values for the inhibition in assay [19] and in assay [20] were 7.2% and -0.46%, respectively.

In the case of `COc1cccc(Nc2nccc(-c3cnn4ncccc34)n2)c1`, the inhibition is 0.16% in assay [1]; -2.05% in assay [2]; 2.73% in assay [3]; 1.39% in assay [4]; -0.06% in [5]; 2.8% in assay [6]. Also, the inhibition in [7] was found to be 2.89%; in assay [8], 4.15%; in assay [9], 27.7%; in assay [10], 4.03%; in [11], 29.6%; in assay [12], 0.65%. Also, the inhibition in [13] came out at 17.3%; in [14] it was 5.16%; in [15] it was 52.3%; in assay [16], 2.14%; in assay [17] it was 11.3%; in assay [18], 3.27%. Besides, the inhibition in assay [19] turned out to be 22.7%; in assay [20], 1.23%.

`CC1=C(C(=O)Nc2ccc3[nH]nc(C)c3c2)C(c2ccc(C(F)(F)F)cc2)CC(=O)N1` (stereo not given): the inhibition in assay [1] stood at 4.3%; in [2], 1.35%; in [3], 0.55%; in assay [4] it was 1.67%; in [5] it was 0.92%; in [6] it was 0.91%. The inhibition in assay [7] is 3.08%; in assay [8], 1.38%; in assay [9], 3.89%; in assay [10] it was -1.82%; in assay [11] it was 5.26%; in assay [12] it was -0.05%. Besides, the inhibition in assay [13] was found to be 3.18%; in [14] it was 3.65%; in assay [15] it was 18%; in [16], 3.53%; in assay [17], 6.23%; in [18], 1.45%. Further, the values for the inhibition in assay [19] and in assay [20] were 4.23% and 0.75%, respectively.

For the compound `COc1ccccc1-c1cc(/C=C2\C(=O)Nc3ncc(Br)cc32)cc(Br)c1O`, the inhibition came out at 4.6% in [1]; 0.85% in assay [2]; 1.21% in assay [3]; 1.81% in assay [4]; 1.69% in [5]; 5.31% in assay [6]. Moreover, the inhibition in assay [7] came to 6.33%; in assay [8] it was 3.43%; in [9], 7.22%; in assay [10] it was 3.34%; in assay [11], 1.27%; in assay [12] it was 2.01%. Also, the inhibition in assay [13] came to 5.18%; in [14] it was 4.33%; in assay [15], 8.21%; in [16], 4.21%; in [17], 11.7%; in assay [18] it was 7.61%. For the same compound, the values for the inhibition in assay [19] and in assay [20] were 40.1% and -0.96%, respectively.

Regarding `CNC(=O)c1ncccc1Nc1nc(Nc2cc3c(cc2OC)CCCN3C(=O)CN(C)C)nc2[nH]ccc12`, the inhibition worked out at 7.57% in assay [1]; 1.66% in assay [2]; 3.04% in assay [3]; 2.23% in assay [4]; 1.51% in [5]; 3.6% in assay [6]. Moreover, the inhibition in assay [7] turned out to be 2.72%; in [8] it was 4.87%; in [9], 6.32%; in [10], 5.9%; in [11], 3.77%; in assay [12], 2.04%. For the same compound, the inhibition in [13] was 4.01%; in assay [14] it was 3.77%; in assay [15], 18.2%; in assay [16], 2.12%; in assay [17] it was 3.28%; in assay [18] it was 1.22%. Also, the inhibition in assay [19] came out at 1.54%; in [20], 2.14%.

With `CS(=O)(=O)CCNCc1ccc(-c2ccc3ncnc(Nc4ccc(OCc5cccc(C(F)(F)F)c5)cc4)c3c2)o1`, the inhibition in assay [1] was 5.63%; in assay [2], 0.29%; in assay [3], 1.78%; in [4] it was 3.06%; in assay [5], 3.74%; in assay [6] it was 5.88%. In addition, the inhibition stood at 8.3% in assay [7]; 0.99% in assay [8]; 3.78% in assay [9]; 0.32% in [10]; 3.96% in assay [11]; 1.47% in assay [12]. Also, the inhibition amounted to 2.54% in assay [13]; 3.5% in [14]; 11.4% in assay [15]; 2.34% in assay [16]; 6.48% in assay [17]; 0.53% in assay [18]. Besides, the inhibition in assay [19] came to 5.47%; in assay [20], 0.72%.
